Measurements as given in PubChem BioAssay (NCATS).
Values joined by “and” are separate entries in the source; they are usually repeats but may differ in a detail not shown here. Equal entries are not always repeated. Results filed as inconclusive are left out. Entries that show only a call come without a potency. Active and inactive are the calls of the source. Unless noted, calls come from the whole dose curve; as a rule, active = well fitted curve in the direction sought with a large enough effect; inconclusive = small, poorly fitted or top-dose-only effect, or another doubt; inactive = no such curve, though single readings can be large; an effect the other way counts as inactive or inconclusive.

Columns and labels:
[1] = molecular target: Calcium and integrin-binding protein 1 (Homo sapiens) (UniProt Q99828); test: Primary qHTS for Identification of Calcium Integrin Binding Protein 1 (CIB1) Competitor (AID 1508620);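 note: GST tagged CIB1 binding a fluorescein labelled alphaIIb integrin peptide tracer; top concentration of the series differs between compounds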
Outline: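 CIB1-GST (1 uM final) and compound incubated 15 min at room temperature before adding FITC-alphaIIb peptide tracer (100 nM final). Competition for binding read by fluorescence polarization (ex 480, em 540) after another 15 min at room temperature.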

[2] = Primary qHTS for small molecule stabilizers of the endoplasmic reticulum resident proteome: Secreted ER Calcium Modulated Protein (SERCaMP) assay (AID 1508630)
Outline: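 GLuc-SERCaMP-expressing SH-SY5Y cells, pretreated 16 h with compound, are challenged with thapsigargin to empty ER calcium stores; after 4 h, coelenterazine is added directly to the medium and luminescence is imaged.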

[3] = molecular target: Cytochrome P450 2C9 (Homo sapiens) (UniProt P11712); test: Cytochrome P450 family 2 subfamily C member 9 (CYP2C9) small molecule antagonists: luciferase biochemical (cell-free) qHTS assay (AID 1645842; active = well fitted curve in the direction sought with a large enough effect in the repeat runs; an effect the other way counts as inactive or inconclusive; note: nearly all actives have a fitted effect of over 55% in size; note: potency is the fitted concentration of half-maximal effect)
Outline: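 Luminescence, after 20 min with luciferin detection reagent, reflected CYP2C9 turnover during a 1 h NADPH-driven reaction at 37C. Enzyme-substrate mix contained 0.4% bovine serum albumin and was preincubated with compound 10 min at room temperature.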

[4] = Primary qHTS for inhibitors of nuclear receptor binding SET domain protein 2 (NSD2) in an isogenic RCH-ACV NSD2 p.E1099K mutant (9B) (AID 1645876); note: potency is the fitted concentration of half-maximal effect; nearly all actives have a fitted effect of over 70% in size
[5] = Primary qHTS for inhibitors of nuclear receptor binding SET domain protein 2 (NSD2) in an RCH-ACV wild type WT cells (2C) (AID 1645877); note: potency is the fitted concentration of half-maximal effect; nearly all actives have a fitted effect of over 70% in size
[6] = molecular target: Cytochrome P450 2D6 (Homo sapiens) (UniProt P10635); test: Cytochrome P450 family 2 subfamily D member 6 (CYP2D6) small molecule antagonists: luciferase biochemical (cell-free) qHTS assay (AID 1645840; active = well fitted curve in the direction sought with a large enough effect in the repeat runs; an effect the other way counts as inactive or inconclusive; note: series mostly up to about 57 µM; nearly all actives have a fitted effect of over 55% in size)
Outline: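 P450-Glo luminescent screen: recombinant CYP2D6 enzyme–proluciferin substrate mix preincubated with compound 10 min at room temperature, then NADPH regeneration added for 1 h at room temperature. Detection reagent added for 20 min; luciferin light read as relative luminescence units.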

Calcium and integrin-binding protein 1 (Homo sapiens), sequence (Q99828 whole entry, looked up): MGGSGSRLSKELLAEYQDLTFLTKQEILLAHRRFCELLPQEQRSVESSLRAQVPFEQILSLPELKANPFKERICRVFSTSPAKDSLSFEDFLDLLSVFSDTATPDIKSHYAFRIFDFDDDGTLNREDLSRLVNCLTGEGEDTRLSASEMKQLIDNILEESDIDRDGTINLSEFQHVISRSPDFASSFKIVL
Cytochrome P450 2C9 (Homo sapiens), sequence (P11712 whole entry, looked up): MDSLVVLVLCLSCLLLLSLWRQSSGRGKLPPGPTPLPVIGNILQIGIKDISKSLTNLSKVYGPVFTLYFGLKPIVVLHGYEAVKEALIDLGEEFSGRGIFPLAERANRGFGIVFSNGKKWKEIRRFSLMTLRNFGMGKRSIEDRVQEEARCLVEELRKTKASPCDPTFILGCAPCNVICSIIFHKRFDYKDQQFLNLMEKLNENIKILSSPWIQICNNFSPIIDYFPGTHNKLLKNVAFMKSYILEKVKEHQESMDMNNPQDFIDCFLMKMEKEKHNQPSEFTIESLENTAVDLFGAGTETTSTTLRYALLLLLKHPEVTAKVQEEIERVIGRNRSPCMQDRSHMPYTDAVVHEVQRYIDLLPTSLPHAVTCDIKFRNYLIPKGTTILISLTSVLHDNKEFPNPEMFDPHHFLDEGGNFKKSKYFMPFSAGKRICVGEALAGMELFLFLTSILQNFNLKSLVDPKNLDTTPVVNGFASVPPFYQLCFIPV
Cytochrome P450 2D6 (Homo sapiens), sequence (P10635 whole entry, looked up): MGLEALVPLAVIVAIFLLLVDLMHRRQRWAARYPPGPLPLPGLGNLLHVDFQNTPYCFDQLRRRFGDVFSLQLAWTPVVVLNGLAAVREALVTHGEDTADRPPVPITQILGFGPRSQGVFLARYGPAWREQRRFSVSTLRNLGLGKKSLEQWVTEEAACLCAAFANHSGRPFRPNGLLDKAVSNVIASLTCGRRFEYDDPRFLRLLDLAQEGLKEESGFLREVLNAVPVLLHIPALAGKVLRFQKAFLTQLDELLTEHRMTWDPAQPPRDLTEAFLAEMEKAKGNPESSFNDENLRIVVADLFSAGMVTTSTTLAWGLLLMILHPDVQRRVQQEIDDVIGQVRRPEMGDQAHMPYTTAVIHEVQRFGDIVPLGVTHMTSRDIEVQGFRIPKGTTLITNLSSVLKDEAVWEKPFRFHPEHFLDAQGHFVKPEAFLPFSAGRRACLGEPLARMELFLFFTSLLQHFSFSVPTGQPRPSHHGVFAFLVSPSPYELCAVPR

| SMILES | Potency [1] | outcome [2] | Potency [3] | Potency [4] | Potency [5] | Potency [6] |
| --- | --- | --- | --- | --- | --- | --- |
| CC(C)n1cnc2c(NCCc3ccc(O)cc3)nc(-c3csc4ccccc34)nc21 | inactive | inactive | 2.68 µM (active) | 20.5 µM (active) | 26.3 µM (active) |  |
| c1cncc(CN2CCC(n3ncc4c(N5CCOCC5)nc(-c5ccc6[nH]ccc6c5)nc43)CC2)c1 | inactive | inactive | 1.9 µM (active) | 916 nM (active) and 833 nM (active) | 1.15 µM (active) and 1.05 µM (active) |  |
| CCOC(=O)N1CCN([N+]([O-])=NOc2ccc([N+](=O)[O-])cc2C#N)CC1 | inactive | inactive |  |  |  | inactive |
| Oc1ccc([C@@H]2Oc3ccc(O)cc3[C@@H]3CCC[C@@H]32)cc1 | inactive | inactive | inactive | 8.33 µM (active) | 5.9 µM (active) |  |
| Cn1cnc2c(F)c(Nc3ccc(Br)cc3F)c(C(=O)NOCCO)cc21 | inactive | inactive | 9.52 µM (active) |  |  | inactive |
